About 83,000 compounds went through this panel and 20% of them were active in at least one assay; those are over-represented in the sample as a whole.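 Step 1: grow cells in 96-well plates. Step 2: add test compound at a single concentration. Step 3: incubate 48 h. Step 4: record percent growth.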 Active and inactive are the calls of the source. How the source made its calls: active means growth percent below 10; inactive means the rest.
These compounds were tested on NCI-H23 lung (assay: NCI-60 one-dose screen, 48 h (100 = growth as untreated, 0 = no growth, -100 = all killed)). Conditions: 10 µM unless noted.

Row | Structure (SMILES) | growth
1 | COc1ccc(S(=O)(=O)N2CCN(c3cc4c(cc3F)c(=O)c(C(=O)O)cn4C3CC3)CC2)c(OC)c1 | 97% (inactive)
2 | CCC(C)NCC(=O)O (centres undefined) | 108% (inactive)
3 | O=C(O)Cc1ccc2c(c1)Cc1cccnc1O2 | 98.9% (inactive)
4 | COc1cc(Cn2c(SCC(=O)Nc3ccc(Cl)cc3)nc3ccccc3c2=O)cc(OC)c1OC | 73% (inactive)
5 | CC(C)(C)OC(=O)N[C@@H](Cc1ccccc1)C(=O)N(Cc1ccccc1)C1(C(=O)NCc2ccccc2)CCN(Cc2ccccc2)CC1 | 49.3% (inactive)
6 | COC(=O)C(CC(=O)c1ccc(-c2ccccc2)cc1)c1ccccc1 (centres undefined) | 76.6% (inactive)
7 | C=C1C(=O)O[C@H]2[C@H]1CC/C(Cn1cc(-c3ccccc3C(F)(F)F)nn1)=C\CC[C@@]1(C)O[C@@H]21 | 7.85% (active)
8 | O=C(O)C(=Cc1c2ccccc2cc2ccccc12)C(=O)O | 91.3% (inactive)
9 | CN(C)c1nc(N)c(N=O)c(N)n1 | 107% (inactive)
10 | CCCCCCC[C@@H](O)CC(=O)N[C@H](CCCCN)C(=O)N[C@H](Cc1c[nH]c2ccccc12)C(=O)NC(CCCCN)C(=O)N[C@H](CC(C)C)C(=O)N[C@H](Cc1ccccc1)C(=O)N[C@H](CCCCN)C(=O)N[C@H](CCCCN)C(=O)N[C@H](CC(C)C)C(=O)N1CCCC1C(=O)N[C@H](CCCCN)C(=O)N[C@H](Cc1ccccc1)C(=O)N[C@H](CC(C)C)C(=O)N[C@H](Cc1c[nH]cn1)C(=O)N[C@H](CC(C)C)C(=O)N[C@H](C)C(=O)N[C@H](CCCCN)C(=O)N[C@H](CCCCN)C(=O)N[C@H](Cc1ccccc1)C(=O)O (some centres undefined) | -41.6% (active)
11 | O=S(=O)(NCCCNc1cc(-c2cn(-c3ccccc3)nc2-c2cccc(O)c2)ccn1)c1cccc2ccccc12 | 44.9% (inactive)
12 | O=C(NCCCN1CCN(CCCNC(=O)C2CCCCC2)CC1)C1CCCCC1 | 111% (inactive)
13 | CCN(Cc1ccc(CN(CC)C(=O)C(Cl)(Cl)Cl)cc1)C(=O)C(Cl)(Cl)Cl | 67.6% (inactive)
14 | CCOC(=O)CC(C#N)(CC(=O)OCC)C(=O)OCC | 106% (inactive)
15 | COc1ncc(-c2ccc3ncnc(Nc4cccc(Cl)c4)c3c2)cc1NS(=O)(=O)C1CC1 | 54.2% (inactive)
16 | Cc1cc(C)c(S(=O)(=O)N2CCN(c3cc4c(cc3F)c(=O)c(C(=O)O)cn4C3CC3)CC2)c(C)c1 | 57.4% (inactive)
17 | COc1ccc(/C=C/C(=O)OCC(=O)NNC(=O)c2ccccc2)cc1OC | 106% (inactive)
18 | O=C1c2ccccc2C(=O)c2c1oc1oc3c(c(=O)c21)c(=O)n(-c1ccccc1)c1ccccc31 | 38.2% (inactive)
19 | O=C(Nc1ccc(Cl)cc1)c1cc(-c2ccc(F)cc2)c2sc(=O)[nH]c2n1 | 5.26% (active)
20 | CC(C)(C)c1ccc(S(=O)(=O)Oc2ccc3c4c(c(=O)oc3c2)CCCCC4)cc1 | 43% (inactive)

Row | Structure (SMILES) | growth
21 | CCN(CC)CCSc1c2ccc(Cl)cc2nc2ccc(OC)cc12 | 87.1% (inactive)
22 | Cc1ccc(OCCn2c(C)nn(-c3ccc(Cl)cc3)c2=O)cc1 | 94.7% (inactive)
23 | O=C(CN1CCN(c2cc3c(cc2F)c(=O)c(C(=O)O)cn3C2CC2)CC1)Nc1ccc(C(=O)/C=C/c2ccc(Cl)cc2)cc1 | 105% (inactive)
24 | CCC(c1ccc(OC)cc1)C(CC)c1ccc(OCC[N+](C)(C)C)cc1 (centres undefined) | 48.8% (inactive)
25 | O=C(C[N+](=O)[O-])c1ccc(Cl)cc1 | 104% (inactive)
26 | O=C(CCC(=O)OC1CCCC1)OC1CCCC1 | 105% (inactive)
27 | CCOC(=O)c1ccccc1NC(c1ccccc1)c1ccc2cccnc2c1O (centres undefined) | 30.3% (inactive)
28 | C/C(=C\c1csc(C)n1)[C@@H]1C[C@@H]2O[C@]2(C)CCC[C@H](C)[C@H](O)[C@@H](C)C(=O)C(C)(C)[C@@H](O)CC(=O)N1 | -70% (active)
29 | COc1ccc(C2CC(c3cccs3)=NN2c2ccc(S(=O)(=O)NC(=O)Nc3ccc(C)cc3)cc2)cc1 (centres undefined) | 98.5% (inactive)
30 | CCSc1nnc(NC(=O)COc2ccc(Cl)cc2C)s1 | 105% (inactive)
31 | COc1cc(CNC(=O)CSc2nc3ccccc3c(=O)n2Cc2cc(OC)c(OC)c(OC)c2)cc(OC)c1OC | 105% (inactive)
32 | COc1ccc(NC(=S)/N=c2\oc3c(OC)cccc3cc2-c2cc3ccccc3[nH]2)cc1 | 70.1% (inactive)
33 | COc1ccc(C2=CC(c3ccc(Oc4ccnc5cc(Cl)ccc45)c(OC)c3)c3c(nc(OC)[nH]c3=O)N2)cc1 (centres undefined) | 83.4% (inactive)
34 | CCN(C(=O)c1cc2ncccc2[nH]1)[C@H]1CCC[C@@H](NCc2cccc(F)c2)C1 | 97.4% (inactive)
35 | COc1ccc(/C=C/C(=O)/C=C/c2cc3ccc(Cl)cc3[nH]c2=O)cc1 | 81.1% (inactive)
36 | CCc1c(C(=O)Nc2ccc3ccccc3c2)[nH]c(C)c1C(C)=O | 85.8% (inactive)
37 | Cc1cnc(NC(=O)C(Cc2ccccc2)NC(=O)c2ccccc2)s1 (centres undefined) | 86% (inactive)
38 | O=C1Nc2ccc(Br)cc2C1=N/C=c1\[nH]c(=O)/c(=C/c2ccc(Cl)cc2)s1 | 97.8% (inactive)
39 | CC/C(=C(\c1ccc(O)cc1)c1ccc(OCCN(C)CCN(C)C(=O)CCC(=O)c2c(C)[nH]c(/C=C3\N=C(c4ccc[nH]4)C=C3OC)c2C)cc1)c1ccccc1 | 80.1% (inactive)

Reference: PubChem BioAssay (NCI)
